# Experimental data from PubChem BioAssay AID588819 (The Scripps Research Institute Molecular Screening Center, 2011).
# The campaign covered roughly 360,000 compounds. About 320 (0.089%) were called active. Rule as the data show it: active = activation above about 19% (passing the limit was not always enough); inactive = the rest. The sample as a whole holds a higher share of actives than the screen did.
# Molecular target: Muscarinic acetylcholine receptor M1 (Homo sapiens) (UniProt P11229)
# Assay: human M1 muscarinic receptor positive allosteric modulators, primary screen, CHO-K1 cells, Fluo-8 calcium fluorescence, 1536-well (AID 588819)
# Conditions: CHO-K1 hM1, Fluo-8 calcium fluorescence, ACh EC20; at 3 µM; active compounds read high; 0% = ACh EC20, 100% = maximal ACh
# Sequence of Muscarinic acetylcholine receptor M1 (Homo sapiens) (P11229 whole entry, looked up): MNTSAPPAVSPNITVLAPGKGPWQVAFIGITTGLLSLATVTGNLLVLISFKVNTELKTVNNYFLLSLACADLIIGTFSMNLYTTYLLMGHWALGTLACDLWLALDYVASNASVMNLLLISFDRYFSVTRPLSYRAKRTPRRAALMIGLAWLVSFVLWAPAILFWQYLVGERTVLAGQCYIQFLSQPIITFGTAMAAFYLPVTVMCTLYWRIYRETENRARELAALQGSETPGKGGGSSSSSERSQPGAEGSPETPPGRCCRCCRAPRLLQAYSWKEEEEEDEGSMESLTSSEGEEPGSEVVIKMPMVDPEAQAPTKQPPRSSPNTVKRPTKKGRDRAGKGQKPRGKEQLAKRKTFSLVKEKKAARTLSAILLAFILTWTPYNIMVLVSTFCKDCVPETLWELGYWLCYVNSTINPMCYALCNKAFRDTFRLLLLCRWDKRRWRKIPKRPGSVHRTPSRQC
row,SMILES,activation
1,COc1ccc(CNC(=O)C2CCN(S(=O)(=O)N3CCOCC3)CC2)cc1,5.85% (inactive)
2,O=C(C(NS(=O)(=O)c1cccc2nsnc12)c1ccccc1)N1CCN(c2ccccn2)CC1 (stereo unspecified),-10.2% (inactive)
3,O=C(NCc1ccc(Cl)cc1)c1cc(=O)nc2sc(-c3ccccc3)nn12,-4.02% (inactive)
4,Cc1cccc(NC(=O)C2CCCN2S(=O)(=O)c2ccc(F)cc2)c1C (stereo unspecified),3.34% (inactive)
5,CC(=O)N/C(=C/c1ccc(OC(F)F)cc1)C(=O)O,6.97% (inactive)
6,COCCn1c(SCC(=O)Nc2ccc3c(c2)CCC3)nc2ccccc2c1=O,5.21% (inactive)
7,COCCCNC(=O)C1CC(=O)N(c2ccc(C)cc2)C1 (stereo unspecified),1.45% (inactive)
8,CCn1c(SC(C)C(=O)Nc2ccc(N3CCOCC3)cc2)nnc1-c1ccco1 (stereo unspecified),5.42% (inactive)
9,CCCc1cc(=O)n2[nH]c(C)c(-c3ccc(Cl)cc3)c2n1,12.2% (inactive)
10,CCOC(=O)C1(Cc2cccc(OC)c2)CCCN(S(=O)(=O)c2cccnc2)C1 (stereo unspecified),6.27% (inactive)
11,COCC(=O)Nc1cc(C(=O)OC)cc(C(=O)OC)c1,7.56% (inactive)
12,CC1(c2nnc(-c3ccncc3)o2)CC(c2cccnc2)=NO1 (stereo unspecified),-4.79% (inactive)
13,CC(NC(=O)C(C)(C)C)C(c1cccs1)N1CCN(Cc2ccccc2)CC1 (stereo unspecified),-8.56% (inactive)
14,CC(C)(C)NC(=O)Cn1c(SCC(=O)Nc2nccs2)nc2ccccc21,2.24% (inactive)
15,CC(=O)C1=C(C)NC(=O)NC1c1cc(Br)ccc1OCC#N (stereo unspecified),13.1% (inactive)
16,CC(OC(=O)c1ccccc1OCc1ccc(Cl)cc1)C(N)=O (stereo unspecified),-0.86% (inactive)
17,Cn1c(SCC(=O)N2CCCCC2)nc2c(c1=O)SCC2,-5.48% (inactive)
18,CCc1c(C)nc2ncnn2c1N1CCC(C(=O)NCc2ccc3c(c2)OCO3)CC1,5.91% (inactive)
19,O=C(NCc1csc(-c2cccs2)n1)C1CC1,9.22% (inactive)
20,C/C(=N/NC(=O)c1ccn(C)n1)c1ccncc1,33.2% (active)
21,Nc1nnnn1/N=C/c1cccc(Br)c1,11.8% (inactive)

row,SMILES,activation
1,CCOC(=O)C1CCN(C(=O)c2oc3ccc(S(=O)(=O)N4CCCCCC4)cc3c2C)CC1,1.16% (inactive)
2,O=S(=O)(Nc1ccccc1)c1ccc(NS(=O)(=O)c2cccs2)cc1,11.7% (inactive)
3,CC(C)CCNC(=O)C1CCCN(S(=O)(=O)c2ccc(F)cc2)C1 (stereo unspecified),3.91% (inactive)
4,Nc1nnnn1/N=C/c1cc([N+](=O)[O-])ccc1O,26.2% (active)
5,CN(C(=O)c1cccc(NC(=O)Cc2ccc(NC(=O)C3CCN(C(=O)C4CCCCC4)CC3)cc2)c1)C1CCC1,0.54% (inactive)
6,COc1ccc(CNC(=O)COC(=O)CCS(=O)(=O)c2ccc(C)cc2)cc1OC,4.46% (inactive)
7,COc1cccc(-c2noc(C3CCCN(C(=O)c4ccc(F)cc4)C3)n2)c1 (stereo unspecified),22.6% (inactive)
8,O=C(O)C1CCN1C1CCCCC1 (stereo unspecified),3.48% (inactive)
9,COC(=O)C1=C(C)N(C(C)c2ccccc2)C(=O)/C1=C\c1ccco1 (stereo unspecified),3.44% (inactive)
10,CN(c1ccccc1)S(=O)(=O)c1cccc(C(=O)NNC(=O)c2ccncc2)c1,1.76% (inactive)
11,O=C(O)Cc1csc(NC(=O)CSc2nnnn2-c2ccc(O)cc2)n1,11.2% (inactive)
12,CN=C(Nc1cccc(S(=O)(=O)N2CCOCC2)c1)c1ccccc1,-5.57% (inactive)
13,O=C(O)C1CCN(S(=O)(=O)N2CCOCC2)CC1,29.8% (active)
14,CSCCC(NC(=O)c1ccco1)C(=O)OCC(=O)Nc1ncc(Cl)c(C)c1Cl (stereo unspecified),20.9% (active)
15,ONC(=Nc1ccccc1)c1ccccc1Cl,2.82% (inactive)
16,O=C(Cn1nc(C(=O)O)c2ccccc2c1=O)Nc1ccc(F)cc1,1.79% (inactive)
17,CC(C)c1ccc2c(c1)c(SC(C)(C)C)c(CC(C)(C)C(=O)O)n2Cc1ccc(Cl)cc1,-0.45% (inactive)
18,COc1ccc(CCNC(=O)C2CCCN(Cc3nc(-c4cccc(Cl)c4)oc3C)C2)cc1OC (stereo unspecified),4.43% (inactive)
19,CC(C)Cn1cnc2c1c(=O)n(CC(=O)NN)c(=O)n2Cc1ccccc1,4.53% (inactive)
20,Nc1ncnc2c1ncn2[C@@H]1O[C@H](CNC(=O)[C@H](N)Cc2cccnc2)[C@@H](O)[C@H]1O,2.46% (inactive)
